Reference: PubChem BioAssay AID1159580 (chemical genetic matrix, 2015)
Several values for one entry are separate records, joined by “and”; a condition that tells them apart may be missing. Equal entries are not always repeated. Among all 5,500 compounds or so, about 2,000 (36%) were called active. Roughly 18% stayed inconclusive and do not appear here. Cut-off read from the data, not from the text of the source: active = normalized growth mostly below about 0.91 (no sharp cut-off); inconclusive = no clear call, values can overlap the other calls; inactive = mostly above about 0.92. The list shows a part of the results.

Experiment: chemical genetic growth profiling, strain panel (AID 1159580);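 note: tested at 20 µM; growth read once vehicle control cultures reached saturation at 30 °C; 1 = growth at the plate median or of vehicle wells; lower values mean less growth of the strain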
Details: S. cerevisiae deletion strains, growth OD

Measured: normalized growth

CC1(C)S[C@@H]2[C@H](NC(=O)Cc3ccccc3)C(=O)N2[C@H]1C(=O)O
inactive: locus YAL021C, strain ccr4, active compounds read low 1.03 | locus YAL026C, strain drs2, active compounds read low 1.04 | locus YAL030W, strain snc1, active compounds read low 1.03 | locus YBL061C, strain skt5, active compounds read low 1.04 | locus YBR009C, strain hhf1, active compounds read low 1.03 | locus YBR021W, strain FUR4, active compounds read low 1.01 | locus YBR023C, strain chs3, active compounds read low 1.04 | locus YBR171W, strain sec66, active compounds read low 1.04 | locus YBR229C, strain ROT2, active compounds read low 1 | locus YBR231C, strain swc5, active compounds read low 1.02 | locus YBR279W, strain paf1, active compounds read low 1.02 | locus YCL011C, strain gbp2, active compounds read low 1.04 | locus YCL016C, strain dcc1, active compounds read low 1.03 | locus YCL029C, strain bik1, active compounds read low 1.02 | locus YCL061C, strain MRC1, active compounds read low 1.02 | locus YCL069W, strain vba3, active compounds read low 1.04 | locus YCR088W, strain abp1, active compounds read low 1.03 | locus YDL005C, strain med2, active compounds read low 1.02 | locus YDL035C, strain GPR1, active compounds read low 1.01 | locus YDL040C, strain nat1, active compounds read low 1.03 | locus YDL074C, strain BRE1, active compounds read low 1.01 | locus YDL101C, strain DUN1, active compounds read low 1.01 | locus YDL134C, strain PPH21, active compounds read low 1 | locus YDL185W, strain tfp1, active compounds read low 1 | locus YDL192W, strain arf1, active compounds read low 1.02 | locus YDR001C, strain nth1, active compounds read low 1.01 | locus YDR069C, strain doa4, active compounds read low 1 | locus YDR101C, strain arx1, active compounds read low 1.02 | locus YDR137W, strain rgp1, active compounds read low 1.03 | locus YDR150W, strain NUM1, active compounds read low 1 | locus YDR159W, strain sac3, active compounds read low 1.02 | locus YDR162C, strain NBP2, active compounds read low 1.01 | locus YDR195W, strain ref2 1.01 | locus YDR297W, strain sur2, active compounds read low 1.01 | locus YDR318W, strain mcm21, active compounds read low 1.02 | locus YDR334W, strain swr1, active compounds read low 1.04 | locus YDR335W, strain msn5, active compounds read low 1.03 | locus YDR388W, active compounds read low 1.02 | locus YDR392W, strain spt3, active compounds read low 0.994 | locus YDR502C, strain sam2, active compounds read low 1.02 | locus YEL003W, strain gim4, active compounds read low 1.03 | locus YEL037C, strain rad23, active compounds read low 1.03 | locus YEL061C, strain CIN8 (second series), active compounds read low 1.02 | locus YEL061C, strain CIN8, active compounds read low 1 | locus YER015W, strain faa2, active compounds read low 1.03 | locus YER016W, strain bim1, active compounds read low 1.02 | locus YER110C, active compounds read low 1.03 | locus YER111C, strain swi4, active compounds read low 1.01 | locus YER155C, strain BEM2 (second series), active compounds read low 1.03 | locus YER155C, strain BEM2, active compounds read low 0.999 | locus YER167W, strain BCK2, active compounds read low 1 | locus YFR010W, strain ubp6, active compounds read low 1.03 | locus YGL078C, strain dbp3, active compounds read low 1.01 | locus YGL086W, strain mad1, active compounds read low 1.01 | locus YGL167C, strain pmr1, active compounds read low 1.04 | locus YGL173C, strain kem1, active compounds read low 1.05 | locus YGL227W, strain vid30, active compounds read low 1.05 | locus YGL240W, strain doc1, active compounds read low 0.993 | locus YGL248W, strain PDE1, active compounds read low 1.01 | locus YGL253W, strain hxk2, active compounds read low 1.04 | locus YGR078C, strain PAC10, active compounds read low 1.01 | locus YGR135W, strain pre9, active compounds read low 1.02 | locus YGR252W, strain gcn5, active compounds read low 0.994 | locus YHR013C, strain ard1, active compounds read low 1.03 | locus YHR027C, strain rpn1, active compounds read low 1.01 | locus YHR030C, strain SLT2, active compounds read low 1.01 and 0.977 | locus YHR079C, strain IRE1 (second series), active compounds read low 1.03 | locus YHR079C, strain IRE1, active compounds read low 0.981 | locus YHR094C, strain hxt1, active compounds read low 1.02 | locus YHR129C, strain ARP1, active compounds read low 0.999 | locus YHR142W, strain chs7, active compounds read low 1.06 | locus YHR200W, strain rpn10, active compounds read low 1.02 | locus YIL066C, strain RNR3, active compounds read low 1 | locus YIL073C, strain SPO22, active compounds read low 1.05 | locus YIL125W, strain kgd1, active compounds read low 1.01 | locus YIR030C, strain dcg1, active compounds read low 1.02 | locus YJL092W, strain hpr5, active compounds read low 1.03 | locus YJL095W, strain BCK1 (second series), active compounds read low 1.02 | locus YJL095W, strain BCK1, active compounds read low 1 and 0.971 | locus YJL115W, strain asf1, active compounds read low 1.03 | locus YJL129C, strain trk1, active compounds read low 1.05 | locus YJL134W, strain LCB3, active compounds read low 1.01 | locus YJL154C, strain vps35, active compounds read low 1.03 | locus YJL164C, strain tpk1, active compounds read low 1.04 | locus YJL166W, strain qcr8, active compounds read low 1.01 | locus YJL168C, strain set2, active compounds read low 1.02 | locus YJL187C, strain SWE1 (second series), active compounds read low 1 | locus YJR043C, strain POL32, active compounds read low 1
